Assay results reported in PMC7862700, “An all-to-all approach to the identification of sequence-specific readers for epigenetic DNA modifications on cytosine”.

What was measured:
Experiment in all cases: DAPPL (digital affinity profiling via proximity ligation, sequencing); 10 mM Tris-HCl pH 7.5, 50 mM NaCl, 1 mM DTT, 4% glycerol, room temperature, 30 min; GST-TFs on glutathione beads, 16-mer random dsDNA library, 0.1% formaldehyde crosslink after washing; high values mean tight binding
FLI1 = biological target: T1, FLI1 (Homo sapiens, UniProt Q01543 1-452); conditions: protein: recombinant; tags: N-terminal GST; dsDNA, one strand shown
T1 sequence: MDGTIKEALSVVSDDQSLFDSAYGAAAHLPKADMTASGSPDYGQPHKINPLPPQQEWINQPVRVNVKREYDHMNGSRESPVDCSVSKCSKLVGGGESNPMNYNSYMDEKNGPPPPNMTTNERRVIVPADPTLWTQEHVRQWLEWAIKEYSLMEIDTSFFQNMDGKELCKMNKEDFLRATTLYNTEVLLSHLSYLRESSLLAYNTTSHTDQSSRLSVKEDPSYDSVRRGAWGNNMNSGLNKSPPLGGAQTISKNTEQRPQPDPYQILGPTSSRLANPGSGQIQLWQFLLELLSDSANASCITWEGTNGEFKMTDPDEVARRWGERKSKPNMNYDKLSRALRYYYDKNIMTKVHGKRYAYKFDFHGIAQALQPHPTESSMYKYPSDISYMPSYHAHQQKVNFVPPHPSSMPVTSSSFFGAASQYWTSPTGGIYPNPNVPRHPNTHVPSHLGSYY
Summary of the method: (§1)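 After expression in yeast as GST fusions, human transcription factors were bound to glutathione beads, DNA-barcoded and mixed with a tag-only sample. The pools were incubated with 200 nmole of a 16-mer random double-stranded DNA library in Tris/NaCl/DTT/glycerol buffer (30 min, room temperature), washed and crosslinked with 0.1% formaldehyde. Proximity ligation with BsaI/T4 ligase ran for 1 h at 37 °C, before PCR amplification and sequencing on an Illumina NextSeq500. Binding signal is a hexamer's read frequency for a factor divided by its frequency for the tag-only sample.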

ELK1 = biological target: T2, ELK1 (Homo sapiens, UniProt P19419 1-428); conditions: protein: recombinant; tags: N-terminal GST; dsDNA, one strand shown
T2 sequence: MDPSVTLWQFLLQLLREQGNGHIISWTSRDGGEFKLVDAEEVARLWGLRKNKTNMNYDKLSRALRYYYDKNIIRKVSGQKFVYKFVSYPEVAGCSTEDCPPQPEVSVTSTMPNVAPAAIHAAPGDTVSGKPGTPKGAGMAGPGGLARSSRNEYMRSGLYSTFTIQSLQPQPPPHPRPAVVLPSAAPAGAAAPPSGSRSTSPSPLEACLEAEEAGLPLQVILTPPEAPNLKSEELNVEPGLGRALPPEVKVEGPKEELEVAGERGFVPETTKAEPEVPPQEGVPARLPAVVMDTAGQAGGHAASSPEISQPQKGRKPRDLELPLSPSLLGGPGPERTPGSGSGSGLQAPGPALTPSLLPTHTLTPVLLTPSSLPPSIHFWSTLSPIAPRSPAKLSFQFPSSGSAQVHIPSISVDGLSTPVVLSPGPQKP
Summary of the method: as §1

GABPA = biological target: T3, GABPA (Homo sapiens, UniProt Q06546 1-454); conditions: protein: recombinant; tags: N-terminal GST; dsDNA, one strand shown
T3 sequence: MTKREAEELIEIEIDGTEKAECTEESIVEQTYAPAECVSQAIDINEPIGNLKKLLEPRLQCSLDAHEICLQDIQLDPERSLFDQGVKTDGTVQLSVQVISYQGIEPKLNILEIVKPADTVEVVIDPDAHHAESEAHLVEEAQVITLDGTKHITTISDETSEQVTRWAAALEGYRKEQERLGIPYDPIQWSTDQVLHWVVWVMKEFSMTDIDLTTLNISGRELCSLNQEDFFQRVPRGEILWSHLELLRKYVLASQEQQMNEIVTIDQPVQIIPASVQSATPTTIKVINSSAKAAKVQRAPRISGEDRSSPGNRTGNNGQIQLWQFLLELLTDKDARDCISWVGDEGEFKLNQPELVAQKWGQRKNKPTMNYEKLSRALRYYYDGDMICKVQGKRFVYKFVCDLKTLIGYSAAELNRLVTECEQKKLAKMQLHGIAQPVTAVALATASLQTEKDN
Summary of the method: as §1

ERG = biological target: T4, ERG (Homo sapiens, UniProt P11308 1-479); conditions: protein: recombinant; tags: N-terminal GST; dsDNA, one strand shown
T4 sequence: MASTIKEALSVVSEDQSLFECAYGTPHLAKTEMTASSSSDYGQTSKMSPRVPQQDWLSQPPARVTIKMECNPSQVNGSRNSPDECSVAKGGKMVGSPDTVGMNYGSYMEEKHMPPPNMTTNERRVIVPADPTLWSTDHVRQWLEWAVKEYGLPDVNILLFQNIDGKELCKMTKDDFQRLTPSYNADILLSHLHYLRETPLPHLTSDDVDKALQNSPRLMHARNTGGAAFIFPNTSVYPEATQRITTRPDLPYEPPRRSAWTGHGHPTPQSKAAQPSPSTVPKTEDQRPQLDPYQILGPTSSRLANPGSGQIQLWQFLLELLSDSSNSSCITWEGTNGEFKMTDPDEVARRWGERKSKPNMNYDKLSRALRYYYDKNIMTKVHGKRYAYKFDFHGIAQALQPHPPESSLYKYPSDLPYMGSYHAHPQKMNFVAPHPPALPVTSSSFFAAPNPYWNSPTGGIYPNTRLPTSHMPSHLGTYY
Summary of the method: as §1

ELF1 = ELF1 (Homo sapiens, UniProt P32519 1-619); conditions: protein: recombinant; tags: N-terminal GST; dsDNA, one strand shown
Chain of ELF1 (P32519 whole entry): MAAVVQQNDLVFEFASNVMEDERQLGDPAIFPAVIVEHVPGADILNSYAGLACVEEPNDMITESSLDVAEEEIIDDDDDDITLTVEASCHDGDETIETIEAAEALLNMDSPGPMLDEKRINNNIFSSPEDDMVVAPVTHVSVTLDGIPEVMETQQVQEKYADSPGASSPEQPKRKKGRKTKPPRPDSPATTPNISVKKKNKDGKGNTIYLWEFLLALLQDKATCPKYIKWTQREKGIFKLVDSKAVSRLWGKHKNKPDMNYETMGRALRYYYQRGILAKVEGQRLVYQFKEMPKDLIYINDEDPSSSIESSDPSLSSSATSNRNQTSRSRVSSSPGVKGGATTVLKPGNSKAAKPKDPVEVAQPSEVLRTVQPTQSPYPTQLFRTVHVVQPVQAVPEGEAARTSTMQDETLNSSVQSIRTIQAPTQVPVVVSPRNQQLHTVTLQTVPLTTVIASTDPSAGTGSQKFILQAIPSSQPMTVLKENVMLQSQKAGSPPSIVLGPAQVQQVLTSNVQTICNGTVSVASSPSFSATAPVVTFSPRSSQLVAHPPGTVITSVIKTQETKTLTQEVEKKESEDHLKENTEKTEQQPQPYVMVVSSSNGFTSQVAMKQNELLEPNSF
Summary of the method: as §1

EHF = biological target: T5, EHF (Homo sapiens, UniProt Q9NZC4 1-300); conditions: protein: recombinant; tags: N-terminal GST; dsDNA, one strand shown
T5 sequence: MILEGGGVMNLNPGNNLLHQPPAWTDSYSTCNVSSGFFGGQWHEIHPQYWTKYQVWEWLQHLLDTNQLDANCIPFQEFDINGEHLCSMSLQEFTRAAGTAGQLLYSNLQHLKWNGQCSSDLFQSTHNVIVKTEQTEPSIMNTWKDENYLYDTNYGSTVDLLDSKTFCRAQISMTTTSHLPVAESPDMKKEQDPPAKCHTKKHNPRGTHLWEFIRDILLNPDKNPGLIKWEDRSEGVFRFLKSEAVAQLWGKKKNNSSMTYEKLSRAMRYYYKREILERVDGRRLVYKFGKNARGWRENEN
Summary of the method: as §1

SPI1 = SPI1 (Homo sapiens, UniProt P17947 1-270); conditions: protein: recombinant; tags: N-terminal GST; dsDNA, one strand shown
Summary of the method: as §1

SPIB = SPIB (Homo sapiens, UniProt Q01892 1-262); conditions: protein: recombinant; tags: N-terminal GST; dsDNA, one strand shown
Chain of SPIB (Q01892 whole entry): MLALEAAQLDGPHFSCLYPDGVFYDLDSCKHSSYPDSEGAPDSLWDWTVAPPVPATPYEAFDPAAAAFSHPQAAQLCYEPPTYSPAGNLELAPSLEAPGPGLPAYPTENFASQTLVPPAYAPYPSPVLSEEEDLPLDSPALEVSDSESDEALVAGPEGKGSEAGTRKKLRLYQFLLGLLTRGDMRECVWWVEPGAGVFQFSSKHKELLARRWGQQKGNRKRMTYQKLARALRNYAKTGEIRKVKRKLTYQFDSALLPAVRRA
Summary of the method: as §1

ELK3 = biological target: T6, ELK3 (Homo sapiens, UniProt P41970 1-407); conditions: protein: recombinant; tags: N-terminal GST; dsDNA, one strand shown
T6 sequence: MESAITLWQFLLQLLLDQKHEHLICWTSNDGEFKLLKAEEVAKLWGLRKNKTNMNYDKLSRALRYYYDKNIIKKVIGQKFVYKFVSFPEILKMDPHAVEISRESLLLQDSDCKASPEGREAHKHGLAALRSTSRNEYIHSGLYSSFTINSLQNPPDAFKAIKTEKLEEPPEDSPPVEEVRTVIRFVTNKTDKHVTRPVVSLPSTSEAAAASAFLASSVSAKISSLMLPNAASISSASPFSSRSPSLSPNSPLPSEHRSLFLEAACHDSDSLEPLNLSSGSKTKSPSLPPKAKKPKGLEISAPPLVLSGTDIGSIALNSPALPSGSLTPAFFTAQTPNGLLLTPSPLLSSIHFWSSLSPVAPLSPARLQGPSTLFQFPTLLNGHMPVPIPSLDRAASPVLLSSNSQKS
Summary of the method: as §1

FEV = biological target: T7, FEV (Homo sapiens, UniProt Q99581 1-238); conditions: protein: recombinant; tags: N-terminal GST; dsDNA, one strand shown
T7 sequence: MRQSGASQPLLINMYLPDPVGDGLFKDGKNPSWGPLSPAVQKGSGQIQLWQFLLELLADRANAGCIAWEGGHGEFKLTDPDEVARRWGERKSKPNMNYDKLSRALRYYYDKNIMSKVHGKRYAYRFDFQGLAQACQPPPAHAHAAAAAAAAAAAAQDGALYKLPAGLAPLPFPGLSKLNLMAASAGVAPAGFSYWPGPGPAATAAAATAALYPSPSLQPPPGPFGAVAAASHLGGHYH
Summary of the method: as §1

ETV5 = ETV5 (Homo sapiens, UniProt P41161 1-510); conditions: protein: recombinant; tags: N-terminal GST; dsDNA, one strand shown
Chain of ETV5 (P41161 whole entry): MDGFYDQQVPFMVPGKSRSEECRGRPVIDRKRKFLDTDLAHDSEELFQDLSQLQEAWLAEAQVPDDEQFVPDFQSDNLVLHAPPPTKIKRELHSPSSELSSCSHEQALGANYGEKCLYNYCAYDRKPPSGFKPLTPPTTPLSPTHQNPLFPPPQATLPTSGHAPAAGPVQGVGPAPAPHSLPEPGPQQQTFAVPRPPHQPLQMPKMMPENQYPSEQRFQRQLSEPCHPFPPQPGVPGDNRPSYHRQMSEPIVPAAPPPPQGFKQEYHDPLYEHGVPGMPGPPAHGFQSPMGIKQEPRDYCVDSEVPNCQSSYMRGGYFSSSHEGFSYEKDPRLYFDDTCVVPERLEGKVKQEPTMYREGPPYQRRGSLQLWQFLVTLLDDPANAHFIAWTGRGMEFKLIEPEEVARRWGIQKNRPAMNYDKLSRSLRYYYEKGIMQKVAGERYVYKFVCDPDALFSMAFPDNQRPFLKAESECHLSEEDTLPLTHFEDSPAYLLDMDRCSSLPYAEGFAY
Summary of the method: as §1

HSF1 = HSF1 (Homo sapiens, UniProt Q00613 1-529); conditions: protein: recombinant; tags: N-terminal GST; chain copies: 3; dsDNA, one strand shown
Chain of HSF1 (Q00613 whole entry): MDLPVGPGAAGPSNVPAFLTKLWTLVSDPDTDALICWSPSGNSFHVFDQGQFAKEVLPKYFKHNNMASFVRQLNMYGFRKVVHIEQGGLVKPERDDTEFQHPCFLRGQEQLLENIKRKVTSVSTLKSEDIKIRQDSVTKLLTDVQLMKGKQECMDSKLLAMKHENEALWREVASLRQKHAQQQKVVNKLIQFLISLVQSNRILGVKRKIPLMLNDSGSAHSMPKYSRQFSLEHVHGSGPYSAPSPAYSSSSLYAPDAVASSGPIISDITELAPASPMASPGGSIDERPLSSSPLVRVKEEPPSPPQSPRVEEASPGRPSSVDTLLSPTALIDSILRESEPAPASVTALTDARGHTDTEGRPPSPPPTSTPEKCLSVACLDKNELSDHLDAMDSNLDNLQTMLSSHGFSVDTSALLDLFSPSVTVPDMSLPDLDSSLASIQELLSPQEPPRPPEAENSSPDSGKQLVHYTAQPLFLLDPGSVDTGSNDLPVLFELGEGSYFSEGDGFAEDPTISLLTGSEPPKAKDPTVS
Summary of the method: as §1

SPIC = biological target: T8, SPIC (Homo sapiens, UniProt Q8N5J4 1-248); conditions: protein: recombinant; tags: N-terminal GST; dsDNA, one strand shown
T8 sequence: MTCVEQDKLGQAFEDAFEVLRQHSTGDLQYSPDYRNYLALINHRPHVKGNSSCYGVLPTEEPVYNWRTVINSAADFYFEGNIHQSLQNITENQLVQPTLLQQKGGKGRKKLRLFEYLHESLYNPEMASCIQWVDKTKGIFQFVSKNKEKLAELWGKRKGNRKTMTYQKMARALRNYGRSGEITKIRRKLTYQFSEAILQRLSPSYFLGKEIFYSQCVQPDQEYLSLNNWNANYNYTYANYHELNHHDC
Summary of the method: as §1

ELF4 = ELF4 (Homo sapiens, UniProt Q99607 1-663); conditions: protein: recombinant; tags: N-terminal GST; dsDNA, one strand shown
Chain of ELF4 (Q99607 whole entry): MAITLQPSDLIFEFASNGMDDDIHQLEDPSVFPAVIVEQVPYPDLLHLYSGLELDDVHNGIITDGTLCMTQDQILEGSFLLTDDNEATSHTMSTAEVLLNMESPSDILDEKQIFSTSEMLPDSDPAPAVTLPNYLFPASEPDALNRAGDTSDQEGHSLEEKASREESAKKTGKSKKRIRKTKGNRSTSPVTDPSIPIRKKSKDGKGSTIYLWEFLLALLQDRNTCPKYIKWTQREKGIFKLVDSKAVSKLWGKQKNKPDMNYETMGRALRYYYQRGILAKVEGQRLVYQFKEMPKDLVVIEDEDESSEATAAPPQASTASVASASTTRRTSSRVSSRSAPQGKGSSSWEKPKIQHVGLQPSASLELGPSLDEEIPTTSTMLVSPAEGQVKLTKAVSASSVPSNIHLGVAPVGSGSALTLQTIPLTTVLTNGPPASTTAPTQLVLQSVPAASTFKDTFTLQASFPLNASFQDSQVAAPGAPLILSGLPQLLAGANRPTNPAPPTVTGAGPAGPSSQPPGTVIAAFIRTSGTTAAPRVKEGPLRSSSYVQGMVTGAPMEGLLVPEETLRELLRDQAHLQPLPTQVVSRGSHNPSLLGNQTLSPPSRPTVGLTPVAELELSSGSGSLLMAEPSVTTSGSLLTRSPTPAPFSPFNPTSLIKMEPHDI
Summary of the method: as §1

ELK4 = biological target: T9, ELK4 (Homo sapiens, UniProt P28324-2 1-405); conditions: protein: recombinant; tags: N-terminal GST; dsDNA, one strand shown
T9 sequence: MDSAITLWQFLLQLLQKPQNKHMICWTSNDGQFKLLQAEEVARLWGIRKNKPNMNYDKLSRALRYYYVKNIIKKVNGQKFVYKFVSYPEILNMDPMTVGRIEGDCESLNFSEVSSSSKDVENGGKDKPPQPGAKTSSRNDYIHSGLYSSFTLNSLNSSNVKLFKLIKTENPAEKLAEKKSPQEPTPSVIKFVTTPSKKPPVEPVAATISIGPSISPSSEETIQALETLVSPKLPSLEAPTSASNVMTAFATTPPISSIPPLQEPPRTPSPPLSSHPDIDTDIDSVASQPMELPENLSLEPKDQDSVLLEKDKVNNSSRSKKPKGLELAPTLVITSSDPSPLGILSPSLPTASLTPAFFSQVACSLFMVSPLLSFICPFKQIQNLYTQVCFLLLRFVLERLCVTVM
Summary of the method: as §1

ETV2 = biological target: T10, ETV2 (Homo sapiens, UniProt O00321 1-342); conditions: protein: recombinant; tags: N-terminal GST; dsDNA, one strand shown
T10 sequence: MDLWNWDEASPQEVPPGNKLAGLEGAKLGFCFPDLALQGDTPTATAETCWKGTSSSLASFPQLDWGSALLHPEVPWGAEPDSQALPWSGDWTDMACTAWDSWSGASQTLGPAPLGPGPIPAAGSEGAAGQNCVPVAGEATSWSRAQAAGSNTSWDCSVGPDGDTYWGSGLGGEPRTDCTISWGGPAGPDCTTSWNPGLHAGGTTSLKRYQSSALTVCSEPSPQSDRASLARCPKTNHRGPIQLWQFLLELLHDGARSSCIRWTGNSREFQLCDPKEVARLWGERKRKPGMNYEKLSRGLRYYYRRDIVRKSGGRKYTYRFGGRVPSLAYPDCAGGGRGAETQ
Summary of the method: as §1

ELF3 = biological target: T11, ELF3 (Homo sapiens, UniProt P78545 1-371); conditions: protein: recombinant; tags: N-terminal GST; dsDNA, one strand shown
T11 sequence: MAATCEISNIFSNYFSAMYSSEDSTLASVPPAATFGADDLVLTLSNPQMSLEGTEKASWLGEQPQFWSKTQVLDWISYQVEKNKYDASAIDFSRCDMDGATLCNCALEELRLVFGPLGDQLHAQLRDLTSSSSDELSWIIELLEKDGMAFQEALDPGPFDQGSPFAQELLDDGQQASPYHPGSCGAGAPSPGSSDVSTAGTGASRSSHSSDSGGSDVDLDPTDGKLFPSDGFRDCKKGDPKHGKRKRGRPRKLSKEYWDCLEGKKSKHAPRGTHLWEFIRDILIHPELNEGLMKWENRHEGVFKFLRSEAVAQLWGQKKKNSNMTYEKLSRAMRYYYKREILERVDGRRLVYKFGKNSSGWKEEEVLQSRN
Summary of the method: as §1

CRX = CRX (Homo sapiens, UniProt O43186 1-299); conditions: protein: recombinant; tags: N-terminal GST; dsDNA, one strand shown
Chain of CRX (O43186 whole entry): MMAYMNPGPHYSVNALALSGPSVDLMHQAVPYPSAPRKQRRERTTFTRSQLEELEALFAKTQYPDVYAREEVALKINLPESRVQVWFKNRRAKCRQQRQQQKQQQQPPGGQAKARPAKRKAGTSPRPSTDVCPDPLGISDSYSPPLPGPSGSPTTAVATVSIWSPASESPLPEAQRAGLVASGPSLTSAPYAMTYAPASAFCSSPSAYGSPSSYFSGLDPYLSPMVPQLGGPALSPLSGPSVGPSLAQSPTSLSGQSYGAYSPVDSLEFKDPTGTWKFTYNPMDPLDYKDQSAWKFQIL
Summary of the method: as §1

ETV1 = ETV1 (Homo sapiens, UniProt P50549 1-477); conditions: protein: recombinant; tags: N-terminal GST; dsDNA, one strand shown
Chain of ETV1 (P50549 whole entry): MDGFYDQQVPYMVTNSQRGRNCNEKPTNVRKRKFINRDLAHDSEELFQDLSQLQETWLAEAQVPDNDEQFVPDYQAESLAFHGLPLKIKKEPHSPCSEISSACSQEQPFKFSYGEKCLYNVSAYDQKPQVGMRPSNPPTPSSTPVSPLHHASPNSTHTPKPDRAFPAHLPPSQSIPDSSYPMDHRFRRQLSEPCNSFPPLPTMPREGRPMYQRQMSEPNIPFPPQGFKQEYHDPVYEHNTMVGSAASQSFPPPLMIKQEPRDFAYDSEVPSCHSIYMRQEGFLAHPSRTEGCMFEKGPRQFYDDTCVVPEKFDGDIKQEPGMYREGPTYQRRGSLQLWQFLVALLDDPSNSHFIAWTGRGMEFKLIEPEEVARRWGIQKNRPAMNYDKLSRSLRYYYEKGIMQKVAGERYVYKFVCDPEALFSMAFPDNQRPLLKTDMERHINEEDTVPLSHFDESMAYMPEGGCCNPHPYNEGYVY
Summary of the method: as §1

**Q.** Which results are given for TGTACT?
**A.** binding signal (FLI1): 1.28 fold enrichment (6-mer frequency, TF over GST control); binding signal (ELK1): 1.44 fold enrichment (6-mer frequency, TF over GST control); binding signal (GABPA): 1.24 fold enrichment (6-mer frequency, TF over GST control); binding signal (ERG): 1.24 fold enrichment (6-mer frequency, TF over GST control); binding signal (ELF1): 1.35 fold enrichment (6-mer frequency, TF over GST control); binding signal (EHF): 1.3 fold enrichment (6-mer frequency, TF over GST control); binding signal (SPI1): 1.25 fold enrichment (6-mer frequency, TF over GST control); binding signal (SPIB): 1.21 fold enrichment (6-mer frequency, TF over GST control); binding signal (ELK3): 1.35 fold enrichment (6-mer frequency, TF over GST control); binding signal (FEV): 1.41 fold enrichment (6-mer frequency, TF over GST control); binding signal (ETV5): 1.34 fold enrichment (6-mer frequency, TF over GST control); binding signal (HSF1): 1.18 fold enrichment (6-mer frequency, TF over GST control); binding signal (SPIC): 1.18 fold enrichment (6-mer frequency, TF over GST control); binding signal (ELF4): 1.29 fold enrichment (6-mer frequency, TF over GST control); binding signal (ELK4): 1.2 fold enrichment (6-mer frequency, TF over GST control); binding signal (ETV2): 1.3 fold enrichment (6-mer frequency, TF over GST control); binding signal (ELF3): 1.23 fold enrichment (6-mer frequency, TF over GST control); binding signal (CRX): 1.15 fold enrichment (6-mer frequency, TF over GST control); binding signal (ETV1): 1.34 fold enrichment (6-mer frequency, TF over GST control)
